# Rows were chosen to be rich in hits. Some 3.9% of all compounds tested hit in one or more screens of this group.
# FH mod: Identification of activators of human fumarate hydratase by quantitative high-throughput screening; Fumarate hydratase, mitochondrial (Homo sapiens), P07954; FH coupled MDH/diaphorase resazurin fluorescence, 15 min; 54,000 compounds, 0.22% hits; AID 1347055, 2019; Potency, µM (series often up to 79.9 µM), for inactives: top-dose activity change, negative = inhibition, actives largely listed as inhibitors; further: potency means the concentration at half of the fitted maximal effect; on the % scale 0 is the no-effect control and ±100 the full control effect; the screen sought activators but most active calls are inhibition curves; nearly all actives have a fitted effect of over 45% in size
# Target sequence (P07954 whole entry, looked up): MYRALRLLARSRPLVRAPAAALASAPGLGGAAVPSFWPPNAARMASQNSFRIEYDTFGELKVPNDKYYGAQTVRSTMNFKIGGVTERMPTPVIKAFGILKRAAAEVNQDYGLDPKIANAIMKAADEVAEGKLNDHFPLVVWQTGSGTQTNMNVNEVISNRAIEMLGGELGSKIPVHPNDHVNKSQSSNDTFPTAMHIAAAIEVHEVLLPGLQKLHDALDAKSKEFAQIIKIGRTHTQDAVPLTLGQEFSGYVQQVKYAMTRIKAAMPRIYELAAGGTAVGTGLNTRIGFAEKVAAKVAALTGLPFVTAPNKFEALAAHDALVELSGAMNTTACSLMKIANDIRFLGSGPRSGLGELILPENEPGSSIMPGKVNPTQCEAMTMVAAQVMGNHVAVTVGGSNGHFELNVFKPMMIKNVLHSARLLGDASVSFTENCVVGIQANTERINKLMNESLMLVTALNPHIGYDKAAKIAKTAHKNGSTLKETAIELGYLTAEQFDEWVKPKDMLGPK
# NTMT1 inhibitor: blocks human N-terminal methyltransferase 1 activity. NTMT1 MTase-Glo SAH luminescence, purified enzyme. Potency, µM (titrated, usually from 114 µM), for inactives: at the top dose activity change, negative = inhibition, most hits filed as inhibitors. 59,000 compounds, 2.5% hits. AID 1645870;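 further: potency means the concentration at half of the fitted maximal effect; plate controls were DMSO vehicle for no effect and no enzyme for full effect; nearly all actives have a fitted effect of over 65% in size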
# DYRK1A inh-1: blocks recombinant human DYRK1A kinase activity; AID 2705; shares compounds with NTMT1 inhibitor; 100 compounds, 80% hits; recombinant DYRK1A, Kinase-Glo ATP depletion luminescence; Potency, µM (series often up to 76.9 µM), inactives show at the top dose activity change, negative = inhibition, hits mostly inhibitors
# CLK4 inh-1: CLK4 kinase inhibition, SAR round 2; 90 compounds, 90% hits; Potency, µM (doses to about 76.9 µM), without a hit: at the highest dose activity, negative = inhibition, most hits filed as inhibitors; shares compounds with NTMT1 inhibitor; recombinant Clk4, Kinase-Glo ATP luminescence, 4.5 h; AID 493204
# CLK4 inh-2: blocks human CLK4 kinase in radiometric assay; shares compounds with NTMT1 inhibitor; Reaction Biology kinase assay, 10 uM ATP; Potency, µM, hits mostly inhibitors; 65 compounds, 100% hits; calls by dose curve
# DYRK1A inh-2: blocks human DYRK1A kinase in radiometric assay. shares compounds with NTMT1 inhibitor. Reaction Biology kinase assay, 10 uM ATP. Potency, µM, most hits filed as inhibitors. 65 compounds, 90% hits. AID 504424;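 active means compounds that showed inhibition of Dyrk1a and received a fitted potency; inactive means compounds that showed no inhibition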
# CLK2 inh: blocks human CLK2 kinase in radiometric assay; shares compounds with NTMT1 inhibitor; Reaction Biology kinase assay, 10 uM ATP; Potency, µM, usual class: inhibitors; 65 compounds, 90% hits; AID 504427;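 active means compound that inhibits Clk2 kinase in the dose series, with an IC50 potency reported; inactive means no inhibition seen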
# CLK3 inh: blocks human CLK3 kinase activity; Potency, µM, actives largely listed as inhibitors; AID 504428; shares compounds with NTMT1 inhibitor; recombinant CLK3 kinase assay, 10 uM ATP; 65 compounds, 40% hits;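 active means compounds that inhibited Clk3 enough in the ten-dose series to give a half-maximal potency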
# DYRK1B RBC: blocks human DYRK1B kinase activity; shares compounds with NTMT1 inhibitor; Recombinant Dyrk1b kinase assay, 10 uM ATP; Potency, µM, usual class: inhibitors; 65 compounds, 80% hits; AID 504429;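 active means compounds whose dose response shows an inhibitor phenotype against the kinase Dyrk1b; inactive means compounds showing no inhibitor phenotype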
# CLK1 RBC: CLK1 kinase inhibition; shares compounds with NTMT1 inhibitor; recombinant Clk1 kinase assay, 10 uM ATP; Potency, µM, actives largely listed as inhibitors; 65 compounds, 90% hits; AID 504430;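 active means compounds that block the splicing kinase Clk1 enough to give a fitted half-inhibition concentration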
# USP2a K63: USP2a inhibition confirmed on K63 diubiquitin | 30 compounds, 80% hits | Potency, µM (doses to about 57.5 µM), without a hit: at the highest dose activity change, negative = inhibition, actives largely listed as inhibitors | shares compounds with NTMT1 inhibitor | USP2 cleavage of DiUb K63-3IQF, fluorescence kinetic
# Casp6 inh: selectivity of USP2a inhibitors: human caspase-6 inhibition. shares compounds with NTMT1 inhibitor. Caspase 6 enzyme, Caspase-Glo 6 luminescence. activity change, negative = inhibition, % at 46.1 µM. 30 tested, under 10 active. AID 652277
# NNMT counter: counter-screen for NTMT1 inhibitors: human NNMT inhibition; shares compounds with NTMT1 inhibitor; NNMT MTase-Glo luminescence, SAH detection; 120 compounds, 10% hits; Potency, µM (top dose mostly 57.1 µM), for the others: at the highest dose activity, negative = inhibition, most hits filed as inhibitors
# An asterisk follows results filed as active; i = inactive; ? = inconclusive; · = no result given; [ ] = another dose, or the depositor's remark. Unless noted, the call rests on the fitted dose curve; in most records, active means well fitted curve in the direction sought with a large enough effect; inconclusive means small, poorly fitted or top-dose-only effect, or another doubt; inactive means no such curve, though single readings can be large; an effect the other way counts as inactive or inconclusive.
SMILES,FH mod,NTMT1 inhibitor,others
COc1c/c(=C2\C=c3ccccc3=N2)[nH]/c1=C/c1[nH]c(C)cc1C,·,·,NNMT counter=?
Cc1cc(F)ccc1S(=O)(=O)Nc1cnccc1C(=O)Nc1nc(-c2ccccc2)cs1,·,18.0%,USP2a K63=1.93µM*;Casp6 inh=2.7
O=C(Nc1nc2cc(C(F)(F)F)cc(NC3CC3)n2n1)c1cccnc1,7.4%,3.0%[57.5 µM],
Cc1ccc(S(=O)(=O)Nc2cc(F)c(F)cc2C(=O)Nc2nc(-c3ccccc3)cs2)cc1,·,7.0%,
Cc1cc(NS(=O)(=O)c2ccc(NC(=O)Cc3ccc(C)c(F)c3)cc2)no1,·,11.8%,
Cc1ccc(S(=O)(=O)Nc2cc(C(F)(F)F)ccc2C(=O)Nc2nc(-c3ccccc3)cs2)cc1,·,?,USP2a K63=1.72µM*;Casp6 inh=-15.3
Cc1ccc(S(=O)(=O)Nc2ccc(OC(F)(F)F)cc2C(=O)Nc2nc(-c3ccccc3)cs2)cc1,·,-2.7%,
NCCNc1ncnc2ccc(-c3ccc4c(c3)OCO4)cc12,·,·,DYRK1A inh-1=0.184µM*;CLK4 inh-2=8.44*;DYRK1A inh-2=5.47µM*;CLK2 inh=6.42µM*;CLK3 inh=15µM*;DYRK1B RBC=i;CLK1 RBC=5.56µM*
c1nc(N2CCNCC2)c2cc(-c3ccc4c(c3)OCO4)ccc2n1,·,?,CLK4 inh-1=0.583µM*
CN(C)CCCNc1ncnc2ccc(-c3ccc4c(c3)OCO4)cc12,·,?,CLK4 inh-1=1.04µM*
CCOC(=O)C(CCc1ccccc1)NC1CSC(c2cccs2)CN(CC(=O)O)C1=O (stereo not drawn),5.8%,-3.2%[57.5 µM],
Cc1ccc(S(=O)(=O)Nc2cccnc2C(=O)Nc2nc(-c3ccccc3)cs2)cc1,·,23.3%,
Cc1ccc(S(=O)(=O)Nc2cnccc2C(=O)Nc2nc(-c3ccccc3F)cs2)cc1,·,-18.8%,
CN(CC1CCCCC1)c1ncnc2ccc(-c3ccc4c(c3)OCO4)cc12,·,·,CLK4 inh-1=0.0582µM*
C/C=C/c1ccc2oc(-c3ccc(O)c(OC)c3)c(C)c2c1,?,4.3%[57.5 µM],NNMT counter=-8.9%
O=C(CCl)Nc1cccc(NC2=NS(=O)(=O)c3ccccc32)c1,3.3%,3.7%[57.5 µM],
Cc1ccc(S(=O)(=O)Nc2ccc(Cl)cc2C(=O)Nc2nc(-c3ccccc3)cs2)cc1,·,?,USP2a K63=1.22µM*;Casp6 inh=0.0
Cc1ccc(S(=O)(=O)Nc2ncccc2C(=O)Nc2nc(-c3ccccc3)cs2)cc1,·,·,USP2a K63=3.43µM*;Casp6 inh=-3.7
Clc1ccccc1-c1ccc2ncnc(NCc3ccc4c(c3)OCO4)c2c1,·,3.4%,
Fc1ccccc1CNCc1ccc(-c2ccnc3[nH]ccc23)cc1,-5.9%,?,NNMT counter=?

# High-throughput results from PubChem.
